Experimental data: PubChem BioAssay (Tox21)
Several values for one entry are separate records, joined by “and”; a condition that tells them apart may be missing. Identical values can stand only once. Inconclusive results are not listed. More than one record can exist for a structure, and the calls need not agree. Activity calls are given as the source filed them. Calls come from the whole dose curve; as a rule, active = well fitted activation curve with a large enough effect in the repeat runs; inconclusive = weak or mixed curves; inactive = flat fitted curve, though single readings scatter.

molecular target: Nuclear receptor subfamily 1 group I member 2 (Homo sapiens) (UniProt O75469); experiment: Human pregnane X receptor (PXR) activation by small molecules, qHTS assay (AID 1346985); settings: DPX-2 HepG2 CYP3A4-luciferase, 24 h; series mostly up to 38.3 µM; activation: at the top concentration; note: nearly all actives have a fitted effect of over 40% in size
Source text: National Center for Advancing Translational Sciences [NCATS]
NIH Chemical Genomics Center [NCGC]
U.S. Environmental Protection Agency [EPA]
National Institutes of Environmental Health Sciences [NIEHS]
National Toxicology Program [NTP]
The Pregnane X receptor (PXR), a ligand activated nuclear receptor plays a critical role in the regulation of genes involved in drug metabolism and transporters. Activation of PXR may be involved in the unwanted adverse drug-drug interactions. […] Therefore, identification of compounds with the potential for PXR activation can be of importance in improving the efficacy of drugs with less toxicity and avoiding drug-drug interactions.
DPX-2 (Puracyp, Inc.) cell lines, used for screening against human PXR activation has HepG2 cells co-transfected with a PXR response element and a luciferase construct containing CYP3A4 promoter. Increase in luciferase activity can be used to identify the compounds that activate the PXR pathway.
DPX-2 cells were dispensed at 2,000 cells per well in 5uL of assay medium into white, solid-bottom 1536-well plates using a Multidrop Combi dispenser (Thermo Scientific). The assay plates were incubated at 37C for 5hr before transferring 23nL of test compounds dissolved in DMSO and positive control via Pintool station (Wako). The assay plates were incubated at 37C for 24hr. Then 5ul One-Glo assay reagent (Promega) was added to each plate by a Flying Reagent Dispenser (FRD, Aurora Discovery) and following 30 min incubation at room temperature, luciferase activity was quantified on a ViewLux plate reader (Perkin Elmer).
% is set by controls: 0 for no effect and ±100 for the full control effect; potency is the fitted concentration of half-maximal effect.

Structure (SMILES)	activation	Potency
C=C1[C@@H]2CC[C@@H](C2)C1(C)C	-9.1% (inactive)	–
NC(=O)C1c2ccccc2CCc2ccccc21	11.7% (inactive)	–
FC(F)(F)C(F)(F)C(F)(F)C(F)(F)C(F)(F)F	-13.5% (inactive)	–
N[C@@H](Cc1cnc[nH]1)C(=O)O	7.09% (inactive)	–
COC(=O)C(CN)c1c[nH]c2ccc(OC)cc12 (stereo not given)	-8.27% (inactive)	–
CCCCCCCCCCCCCCCCC(C(=O)O)C(O)(CC(=O)O)C(=O)O (stereo not given)	1.59% (inactive)	–
O=C1c2ccccc2CN2C(=O)c3ccccc3CN12	2.94% (inactive)	–
CCCCCCCCCCCCCC(=O)OCC(COP(=O)([O-])OCC[N+](C)(C)C)OC(=O)CCCCCCCCCCCCC (stereo not given)	-0.171% (inactive)	–
CCCCCCCCCC(=O)NO	0.118% (inactive)	–
C=CC1=C(C(=O)O)N2C(=O)[C@@H](NC(=O)/C(=N/OCC(=O)O)c3csc(N)n3)[C@H]2SC1 (stereo in doubt)	-10.1% [at 17.1 µM] (inactive)	–
O=c1[nH]c(=O)n([C@H]2C[C@H](O)[C@@H](CO)O2)cc1/C=C/Br	-5% (inactive)	–
O=P(O)(O)OP(=O)(O)OP(=O)(O)O	-0.169% (inactive)	–
NC(=S)NS(=O)(=O)c1ccc(N)cc1	3.85% (inactive)	–
O=C(O)C[C@H](O)C[C@H](O)/C=C/c1c(C2CC2)nc2ccccc2c1-c1ccc(F)cc1	22.1% (inactive)	–
CO/N=C(\C(=O)N[C@@H]1C(=O)N2C(C(=O)O)=C(COC(C)=O)CS[C@H]12)c1csc(N)n1 (stereo in doubt)	-6.01% (inactive)	–
Cc1onc(-c2c(F)cccc2Cl)c1C(=O)N[C@@H]1C(=O)N2[C@@H]1SC(C)(C)[C@@H]2C(=O)O	–	inactive and 25.1 µM (active)
CC1(C)S[C@@H]2[C@H](NC(=O)[C@H](N)c3ccc(O)cc3)C(=O)N2[C@H]1C(=O)O	8.56% (inactive)	–
C=C1C(=C/C=C2\CCC[C@]3(C)[C@@H]([C@H](C)CCCC(C)C)CC[C@@H]23)C[C@@H](O)C[C@@H]1O	20.3% (inactive)	–
O=C1CC[C@@H](C(=O)N[C@H]2C[C@@H]2c2ccccc2)N1	2.12% (inactive)	–
O=C1C2CC3CC1CC(O)(C3)C2	3.69% (inactive)	–

Structure (SMILES)	activation	Potency
CO[C@H](C(=O)[C@@H](O)[C@@H](C)O)C1Cc2cc3cc(O[C@H]4C[C@@H](O[C@H]5C[C@@H](O)[C@H](O)[C@@H](C)O5)[C@@H](O)[C@@H](C)O4)c(C)c(O)c3c(O)c2C(=O)[C@H]1O[C@H]1C[C@@H](O[C@H]2C[C@@H](O[C@H]3C[C@](C)(O)[C@H](O)[C@@H](C)O3)[C@H](O)[C@@H](C)O2)[C@H](O)[C@@H](C)O1 (stereo not given in full)	-7.03% (inactive)	–
N=C(N)c1ccc(/C=C/c2ccc(C(=N)N)cc2O)cc1	-11.7% (inactive)	–
CC(C)(Oc1ccc(C2CCCc3ccccc32)cc1)C(=O)O (stereo not given)	24.9% (inactive)	–
CC1(C)C[C@@H]1C(=O)N/C(=C\CCCCSC[C@H](N)C(=O)O)C(=O)O	–	inactive
CCC1OC(=O)C[C@@H](O)[C@H](C)[C@@H](O[C@@H]2O[C@H](C)C[C@H](N(C)C)[C@H]2O)[C@@H](CC=O)C[C@@H](C)C(=O)/C=C/[C@]2(C)OC2C1C (stereo not given in full)	2.87% (inactive)	–
CC(=O)OCC1=C(C(=O)O)N2C(=O)[C@@H](NC(=O)Cc3ccccc3)[C@H]2SC1	1.83% (inactive)	–
NCC(O)CC(=O)O (stereo not given)	10.3% (inactive)	–
O=C(O)Cc1nn(Cc2ccc(Br)cc2F)c(=O)c2ccccc12	-2.97% (inactive)	–
CCCOC(=O)c1ccccc1O	-1.14% (inactive)	–
CC(C)[N+]1(C)[C@@H]2CC[C@H]1CC(OC(=O)C(CO)c1ccccc1)C2 (stereo not given in full)	8.06% (inactive)	–
O=C(O)COc1ccccc1/C=N/NC(=O)c1ccncc1	-1.76% (inactive)	–
NCCO/C=C/[C@H](N)C(=O)O	-6.93% (inactive)	–
COC1=C(OC)C(=O)C(C/C=C(\C)CC/C=C(\C)CC/C=C(\C)CC/C=C(\C)CC/C=C(\C)CC/C=C(\C)CC/C=C(\C)CC/C=C(\C)CC/C=C(\C)CCC=C(C)C)=C(C)C1=O	4.7% (inactive)	–
COC(=O)C[C@](O)(CCCC(C)(C)O)C(=O)O[C@@H]1C(OC)=CC23CCCN2CCc2cc4c(cc2[C@H]13)OCO4 (stereo not given in full)	-4.74% (inactive)	–
CC(=O)[C@]1(O)Cc2c(O)c3c(c(O)c2[C@@H](O[C@H]2C[C@H](N)[C@H](O)[C@H](C)O2)C1)C(=O)c1ccccc1C3=O	-17% (inactive)	–
CC(C)CCC[C@@H](C)[C@H]1CC[C@H]2[C@@H]3CC[C@@H]4C[C@H](O)CC[C@]4(C)[C@H]3CC[C@]12C	-4.19% (inactive)	–
C[C@H]1O[C@@H](O[C@H]2CC[C@@]3(C)[C@H](CC[C@@H]4[C@@H]3C[C@@H](O)[C@]3(C)[C@@H](C5=CC(=O)OC5)CC[C@]43O)C2)C[C@H](O)[C@@H]1O[C@H]1C[C@H](O)[C@H](O[C@H]2C[C@H](O)[C@H](O[C@@H]3O[C@H](CO)[C@@H](O)[C@H](O)[C@H]3O)[C@@H](C)O2)[C@@H](C)O1	-19.1% (inactive)	–
CC(=O)OCC(=O)[C@@]1(O)CC[C@H]2[C@@H]3CCC4=CC(=O)CC[C@]4(C)C3=CC[C@@]21C	9.96% (inactive)	–
CCCOC(=O)c1ccc(O)cc1	5.37% (inactive)	–
C[N+](C)(C)CCOP(=O)(O)OP(=O)([O-])OC[C@H]1O[C@@H](n2ccc(N)nc2=O)[C@H](O)[C@@H]1O	4.9% (inactive)	–
